# The supplement of paper PMC11001985
# Values without a mark were called inactive.
# Compound: C#CCNC(=O)CCSSCCC(=O)NCCc1ccc(C=O)c(C=O)c1
# Test: lysine labeling ratio R10:1 (500 µM / 50 µM probe), SILAC-ABPP in living cells; higher = lower intrinsic lysine reactivity toward the probe, active = 2 or less
# Settings: HeLa; probe concentrations 500 vs 50 µM
# In short: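 Each lysine carries an R value: the filtered median of MS1 peptide ratios of high probe to low probe, with the median then taken over forward and reverse replicates. These came from living SILAC light and heavy HeLa cells in PBS at room temperature labelled with an alkyne-tagged, disulfide-linked lysine probe at 500 µM or 50 µM, in forward and reverse swaps. The lysates were mixed, clicked to biotin-azide, trypsin-digested, captured on neutravidin, released by DTT, alkylated and run by LC-MS/MS on a TIMS-TOF Pro. The highest value allowed is 20.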
# UniProt P54289, sequence (P54289 whole entry): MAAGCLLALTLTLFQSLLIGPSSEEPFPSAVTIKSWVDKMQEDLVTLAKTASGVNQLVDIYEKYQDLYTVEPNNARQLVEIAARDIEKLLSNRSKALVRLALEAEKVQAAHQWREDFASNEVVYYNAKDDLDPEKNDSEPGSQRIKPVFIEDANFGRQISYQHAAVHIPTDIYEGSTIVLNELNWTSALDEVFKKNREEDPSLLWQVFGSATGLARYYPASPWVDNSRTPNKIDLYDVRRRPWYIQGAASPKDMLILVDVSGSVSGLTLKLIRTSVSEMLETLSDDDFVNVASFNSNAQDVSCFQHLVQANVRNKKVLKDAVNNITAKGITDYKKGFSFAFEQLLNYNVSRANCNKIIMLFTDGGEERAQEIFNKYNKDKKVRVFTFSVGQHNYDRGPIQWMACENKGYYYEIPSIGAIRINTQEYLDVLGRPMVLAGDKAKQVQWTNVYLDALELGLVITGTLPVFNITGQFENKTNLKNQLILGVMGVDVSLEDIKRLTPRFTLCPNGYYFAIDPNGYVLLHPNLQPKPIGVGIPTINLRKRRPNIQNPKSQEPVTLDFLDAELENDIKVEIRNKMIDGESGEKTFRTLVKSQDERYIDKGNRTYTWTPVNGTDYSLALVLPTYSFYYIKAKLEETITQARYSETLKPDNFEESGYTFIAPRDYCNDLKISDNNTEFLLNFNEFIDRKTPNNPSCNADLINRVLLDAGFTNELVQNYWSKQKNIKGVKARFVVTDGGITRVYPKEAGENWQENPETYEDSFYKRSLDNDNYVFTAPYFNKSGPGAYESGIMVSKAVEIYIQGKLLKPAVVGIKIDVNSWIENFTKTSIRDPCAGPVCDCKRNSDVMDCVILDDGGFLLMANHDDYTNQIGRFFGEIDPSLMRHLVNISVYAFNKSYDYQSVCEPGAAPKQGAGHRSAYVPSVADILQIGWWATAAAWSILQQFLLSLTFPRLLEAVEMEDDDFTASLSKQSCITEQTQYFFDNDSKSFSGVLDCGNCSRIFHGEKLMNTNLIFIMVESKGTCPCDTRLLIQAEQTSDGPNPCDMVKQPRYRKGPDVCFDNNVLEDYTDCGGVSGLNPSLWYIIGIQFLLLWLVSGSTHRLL
# UniProt P17987, sequence (P17987 whole entry): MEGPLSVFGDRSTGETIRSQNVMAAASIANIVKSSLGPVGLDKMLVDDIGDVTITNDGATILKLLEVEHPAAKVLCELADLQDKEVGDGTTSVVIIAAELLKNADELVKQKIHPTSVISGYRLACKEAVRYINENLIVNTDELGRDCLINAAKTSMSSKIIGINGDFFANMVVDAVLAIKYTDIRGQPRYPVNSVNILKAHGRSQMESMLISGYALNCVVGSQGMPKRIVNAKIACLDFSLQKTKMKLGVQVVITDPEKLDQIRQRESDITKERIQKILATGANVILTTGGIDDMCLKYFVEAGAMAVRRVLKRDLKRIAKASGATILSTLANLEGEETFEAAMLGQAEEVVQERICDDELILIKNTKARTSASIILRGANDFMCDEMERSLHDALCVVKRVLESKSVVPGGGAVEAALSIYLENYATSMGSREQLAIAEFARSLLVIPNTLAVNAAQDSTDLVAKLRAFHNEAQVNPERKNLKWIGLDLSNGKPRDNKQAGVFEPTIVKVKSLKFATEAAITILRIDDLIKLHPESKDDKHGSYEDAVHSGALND
# UniProt P38646, sequence (P38646 whole entry): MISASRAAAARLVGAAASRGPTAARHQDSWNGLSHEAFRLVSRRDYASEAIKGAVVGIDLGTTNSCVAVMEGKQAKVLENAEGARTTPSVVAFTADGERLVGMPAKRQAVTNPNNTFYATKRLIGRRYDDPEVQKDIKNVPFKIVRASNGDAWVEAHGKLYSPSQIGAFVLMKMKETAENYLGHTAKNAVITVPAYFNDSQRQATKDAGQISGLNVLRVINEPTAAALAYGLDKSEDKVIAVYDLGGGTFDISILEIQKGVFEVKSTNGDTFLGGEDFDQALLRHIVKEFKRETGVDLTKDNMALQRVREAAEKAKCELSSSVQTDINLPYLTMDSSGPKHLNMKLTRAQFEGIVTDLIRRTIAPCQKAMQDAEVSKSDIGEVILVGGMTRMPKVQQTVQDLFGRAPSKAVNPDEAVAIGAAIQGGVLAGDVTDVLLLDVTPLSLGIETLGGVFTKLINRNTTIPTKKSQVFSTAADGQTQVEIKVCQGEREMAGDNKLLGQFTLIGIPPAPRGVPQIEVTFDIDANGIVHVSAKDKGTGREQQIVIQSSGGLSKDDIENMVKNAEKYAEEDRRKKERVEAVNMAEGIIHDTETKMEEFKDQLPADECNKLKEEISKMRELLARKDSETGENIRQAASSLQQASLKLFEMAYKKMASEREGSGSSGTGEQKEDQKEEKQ
# UniProt P34897, sequence (P34897 whole entry): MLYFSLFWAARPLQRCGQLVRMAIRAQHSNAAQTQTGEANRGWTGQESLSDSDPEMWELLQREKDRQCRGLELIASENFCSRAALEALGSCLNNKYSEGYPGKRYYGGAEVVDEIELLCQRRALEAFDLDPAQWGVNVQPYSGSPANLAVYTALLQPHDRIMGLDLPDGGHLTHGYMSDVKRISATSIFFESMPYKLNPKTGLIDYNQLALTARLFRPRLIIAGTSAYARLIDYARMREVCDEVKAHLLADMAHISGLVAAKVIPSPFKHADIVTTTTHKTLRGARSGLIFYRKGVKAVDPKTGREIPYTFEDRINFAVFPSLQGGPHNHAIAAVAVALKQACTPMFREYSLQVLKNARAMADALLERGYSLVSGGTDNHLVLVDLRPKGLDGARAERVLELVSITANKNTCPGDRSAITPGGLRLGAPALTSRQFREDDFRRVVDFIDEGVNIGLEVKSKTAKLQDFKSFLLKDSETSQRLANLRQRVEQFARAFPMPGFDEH
# UniProt P35221, sequence (P35221 whole entry): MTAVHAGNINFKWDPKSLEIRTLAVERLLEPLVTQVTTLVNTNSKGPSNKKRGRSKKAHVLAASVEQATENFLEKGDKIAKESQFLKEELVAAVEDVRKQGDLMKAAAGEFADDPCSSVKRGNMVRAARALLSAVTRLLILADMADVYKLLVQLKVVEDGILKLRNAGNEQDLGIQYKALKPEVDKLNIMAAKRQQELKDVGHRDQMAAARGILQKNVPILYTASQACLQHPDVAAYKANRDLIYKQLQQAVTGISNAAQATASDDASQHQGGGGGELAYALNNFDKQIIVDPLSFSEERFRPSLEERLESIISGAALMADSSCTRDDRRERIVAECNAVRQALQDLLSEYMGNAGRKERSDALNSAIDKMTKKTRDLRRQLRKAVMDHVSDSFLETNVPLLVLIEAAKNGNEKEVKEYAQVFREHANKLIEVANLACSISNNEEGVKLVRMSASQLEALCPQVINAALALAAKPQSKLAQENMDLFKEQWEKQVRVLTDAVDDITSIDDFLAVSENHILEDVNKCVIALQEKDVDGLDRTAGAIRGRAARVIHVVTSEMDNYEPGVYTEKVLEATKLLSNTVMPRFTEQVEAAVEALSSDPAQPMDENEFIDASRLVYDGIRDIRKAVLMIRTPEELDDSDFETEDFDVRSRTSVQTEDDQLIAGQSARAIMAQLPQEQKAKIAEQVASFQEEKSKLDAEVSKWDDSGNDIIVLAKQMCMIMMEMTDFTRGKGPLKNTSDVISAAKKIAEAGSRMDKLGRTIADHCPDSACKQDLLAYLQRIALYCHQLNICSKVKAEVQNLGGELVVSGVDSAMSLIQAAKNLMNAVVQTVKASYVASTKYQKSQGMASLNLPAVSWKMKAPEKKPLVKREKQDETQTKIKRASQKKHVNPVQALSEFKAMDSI
row,Target,lysine labeling ratio R10:1
1,CTNNA1 (lysine site: K748) (UniProt P35221),2.15
2,SHMT2 (lysine site: K181) (UniProt P34897),1.17 (active)
3,HSPA9 (lysine site: K206) (UniProt P38646),2.48
4,CACNA2D1 (lysine site: K690) (UniProt P54289),3.51
5,TCP1 (lysine site: K272) (UniProt P17987),2.44
